Rows were chosen to be rich in hits. Some 1.6% of all compounds tested hit in one or more screens of this group.
MOR-DOR ag: agonists of OPRM1-OPRD1 heterodimerization, primary screen, cell-based, luminescence | Mu-type opioid receptor (Homo sapiens) + Delta-type opioid receptor (Homo sapiens), … | activation, % at 9.3 µM | AID 504326, 2011 | 340,000 tested, 0.3% active | cells; in the data active means activation above about 18%
MOR-DOR inv ag: inverse agonists of MOR-DOR heterodimerization, primary screen, cell-based, luminescence | 340,000 tested, 0.21% active | cell-based MOR-DOR heterodimer luminescence, inverse agonism | Mu-type opioid receptor (Homo sapiens) + Delta-type opioid receptor (Homo sapiens), … | AID 504357, 2011 | inhibition, % at 9.3 µM; in the data active means inhibition above about 22%, passing the limit was not always enough
HTR5A ag ctr: HTR5A agonists in luminescence cell assay, primary screen, counter-screen for OPRM1-OPRD1 heterodimer agonist project, full-deck HTS | 5-hydroxytryptamine receptor 5A (Homo sapiens), P47898 | cell-based | activation, % at 9.3 µM | 340,000 tested, 0.61% active | AID 504692, 2011; in the data active means activation mostly above about 9.5%, no sharp cut-off; inactive means mostly below about 7.6%
HTR2A ag: mouse Htr2a agonists via beta-arrestin recruitment, primary screen, cell-based, luminescence. 5-hydroxytryptamine receptor 2A (Mus musculus), P35363. CHO-K1 mHTR2A beta-arrestin complementation; percent of 30 µM serotonin response. activation, % at 7.6 µM. 360,000 tested, 0.66% active;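 active means activation above a run cutoff, the mean activation of all tested compounds plus 3 SD, cut at about 14% in these data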
Target sequence (P35363 whole entry, looked up): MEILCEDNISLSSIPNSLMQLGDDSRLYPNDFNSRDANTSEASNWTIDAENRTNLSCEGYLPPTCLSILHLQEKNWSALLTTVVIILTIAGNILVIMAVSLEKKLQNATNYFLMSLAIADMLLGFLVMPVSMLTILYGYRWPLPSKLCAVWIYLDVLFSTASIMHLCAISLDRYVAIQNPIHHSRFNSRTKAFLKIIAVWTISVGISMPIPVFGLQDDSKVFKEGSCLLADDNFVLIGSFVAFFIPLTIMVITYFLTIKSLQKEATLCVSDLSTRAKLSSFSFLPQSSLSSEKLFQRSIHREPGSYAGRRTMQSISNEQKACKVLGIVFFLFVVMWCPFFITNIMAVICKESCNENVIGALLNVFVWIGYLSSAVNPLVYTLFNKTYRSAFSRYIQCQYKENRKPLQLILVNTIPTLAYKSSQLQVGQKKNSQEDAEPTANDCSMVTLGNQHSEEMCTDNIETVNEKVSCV
HTR5A inv ag: HTR5A inverse agonists in luminescence cell assay, primary screen, counter-screen for OPRM1-OPRD1 heterodimer inverse agonist project, full-deck HTS; inhibition, % at 9.3 µM; AID 504634, 2011; HTR5A cell line, inverse agonism; 5-hydroxytryptamine receptor 5A (Homo sapiens), P47898; 340,000 tested, 0.083% active; in the data active means inhibition mostly above about 23%, no sharp cut-off; inactive means mostly below about 18%
MOR ag counter: OPRM1 agonists via beta-arrestin recruitment, confirmation, counter-screen for mouse HTR2A agonist project, cell-based, luminescence, single concentration; shares compounds with HTR2A ag; AID 624380, 2012; activation, % at 9.3 µM; 2,300 tested, 5.3% active; U2OS OPRM1 beta-arrestin PathHunter; DMSO 0%, DAMGO 9.3 µM 100%;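 active means mean activation above the mean of DMSO-only wells plus 3 SD, cut at about 0.5% in these data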
HTR2A ag conf: mouse HTR2A agonists, beta-arrestin recruitment, confirmation, cell-based, luminescence, CHO-K1 PathHunter, triplicate. 2,300 tested, 19% active. DMSO 0%, 30 µM serotonin 100%. activation, % at 7.6 µM. AID 624381, 2012. shares compounds with HTR2A ag;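 active means mean activation across triplicates above the hit threshold derived in the original primary screen, cut at about 15% in these data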
Large screens that a line does not name were inactive (follow-up assays come after a bar, where shown).

COc1ccccc1-c1c(C(F)(F)F)oc2cc(OS(C)(=O)=O)ccc2c1=O	HTR2A ag 26.2 | MOR ag counter inactive | HTR2A ag conf inactive
COc1ccc(CNC(=O)CN(C(=O)CCC(=O)Nc2ccccn2)c2ccc(C)cc2)cc1	HTR2A ag 29.7 | MOR ag counter inactive | HTR2A ag conf inactive
CN1CCc2c(sc(NC(=O)Cc3ccccc3)c2C#N)C1	HTR2A ag 17.7 | MOR ag counter inactive | HTR2A ag conf 69.2
CC1CCN(c2nc3c(c(=O)[nH]c(=O)n3C)n2CCSc2ncccn2)CC1	HTR2A ag 60.1 | MOR ag counter inactive | HTR2A ag conf inactive
CC(C)(C)c1ccc(C(=O)N2CCN(c3nc4ccccc4o3)CC2)cc1	HTR2A ag 17 | MOR ag counter inactive | HTR2A ag conf inactive
CCC(=O)N1CCCC1(C)C(=O)Nc1cccc(Oc2ccccc2)c1 (stereo not drawn)	none (no result: MOR-DOR ag, MOR-DOR inv ag, HTR5A ag ctr, HTR5A inv ag)
O=C(N/N=C/c1ccccc1Cl)C1CC1	HTR2A ag 15.1 | MOR ag counter inactive | HTR2A ag conf inactive
O=C(OCc1nc2ccccc2s1)c1ccc(Br)o1	none
Cc1occc1C(=O)N/N=C/c1ccc(OCc2ccccc2)cc1	none
O=C(O)CNc1nc(NCc2ccc(Cl)cc2)ccc1[N+](=O)[O-]	none (no result: MOR-DOR ag, MOR-DOR inv ag, HTR5A ag ctr, HTR5A inv ag)
Cc1ccc(-c2cc(C(F)(F)F)nn2-c2ccc(S(N)(=O)=O)cc2)cc1	HTR2A ag 19.7 | MOR ag counter 1.1 | HTR2A ag conf 25.3
CCN(CC)C(=O)Cn1cc(C(=O)C(=O)N2CCN(C)CC2)c2ccccc21	HTR2A ag 16 | MOR ag counter inactive | HTR2A ag conf inactive
CC(C)c1ccc(NC2CCCN(C(=O)c3ccc4nccnc4c3)C2)cc1 (stereo not drawn)	HTR2A ag 20.7 | MOR ag counter inactive | HTR2A ag conf inactive
CCS(=O)(=O)c1nc(S(=O)(=O)c2ccc(C)cc2)c(N2CCCCCC2)s1	HTR2A ag 14.7 (no result: MOR-DOR ag, MOR-DOR inv ag, HTR5A ag ctr, HTR5A inv ag) | MOR ag counter inactive | HTR2A ag conf inactive
COC(=O)Cc1c(C)c2ccc(OCC(=O)N3CCCC(C)C3)c(C)c2oc1=O (stereo not drawn)	HTR2A ag 15 | MOR ag counter inactive | HTR2A ag conf inactive
Cc1ccc(S(=O)(=O)N2CCOCC2)cc1C(=O)OCC(=O)NC1CCCC1	none
CCCNC(=O)C1(C)CCN(CCS(=O)(=O)c2ccc(C)cc2)C1 (stereo not drawn)	none (no result: MOR-DOR ag, MOR-DOR inv ag, HTR5A ag ctr, HTR5A inv ag)
O=C(COc1ccccc1Cl)NCCCNC(=O)c1cccnc1	none
O=[N+]([O-])C1C(c2ccccc2)C12c1ccccc1-c1ccccc12 (stereo not drawn)	none (no result: MOR-DOR ag, MOR-DOR inv ag, HTR5A ag ctr, HTR5A inv ag)
COc1ccc(N=C2C(=Nc3ccc(OC)cc3)N(c3ccc(OC)cc3)C(=S)N2c2ccccc2)cc1	HTR2A ag 16 | MOR ag counter inactive | HTR2A ag conf inactive
O=C(COC(=O)CCSc1ccccc1)Nc1ccccc1	none
CC(=NNS(=O)(=O)c1cccc([N+](=O)[O-])c1)c1ccc(-n2ccnc2)cc1	HTR2A ag 15.3 | MOR ag counter inactive | HTR2A ag conf inactive
Cc1ccc(SCc2[nH]nc3c2C2(C(=O)Nc4ccc(F)cc42)C(C#N)=C(N)O3)cc1 (stereo not drawn)	none
N#Cc1c(C(F)(F)F)cc(-c2cccs2)nc1SCc1ccc(Cl)nc1	none
CCCN1CCC(C)(C(=O)Nc2ccccc2Oc2ccccc2)C1 (stereo not drawn)	none (no result: MOR-DOR ag, MOR-DOR inv ag, HTR5A ag ctr, HTR5A inv ag)
COc1ccc(-c2cn(Cc3ccc4c(c3)C(=O)c3ccccc3C4=O)nn2)cc1	none
CC(C)c1cc(C(=O)N2CCCC(Nc3ccc(F)cc3)C2)nc(N)n1 (stereo not drawn)	HTR2A ag 15.8 | MOR ag counter inactive | HTR2A ag conf inactive
CN1CCN(c2ccc(Cl)cc2NC(=O)c2ccc(=O)n(C)n2)CC1	HTR2A ag 18 | MOR ag counter inactive | HTR2A ag conf inactive
COc1cccc(-n2cc(CNCc3cn(C)nc3-c3ccccc3F)cn2)c1	HTR2A ag 30.3 | MOR ag counter inactive | HTR2A ag conf 97.2
Cc1ccn2cc(CNS(=O)(=O)c3ccc4c(c3)OCCO4)nc2c1	HTR2A ag 26 | MOR ag counter inactive | HTR2A ag conf inactive
CC(=O)N1CCc2cc(C(=O)CN3CCN(c4ccccc4F)CC3)ccc21	none
COc1ccc(CCN2CC(C(=O)NCCCn3nc(C)cc3C)CCC2=O)cc1 (stereo not drawn)	HTR2A ag 18.3 | MOR ag counter inactive | HTR2A ag conf inactive
CC(=O)c1ccc(Oc2cnccn2)cc1	HTR2A ag 16.1 | MOR ag counter inactive | HTR2A ag conf inactive
Cc1c(C(=O)OCC(=O)c2c(N)n(CC(C)C)c(=O)n(C)c2=O)oc2ccccc12	HTR2A ag 18.4 | MOR ag counter inactive | HTR2A ag conf inactive
COc1ccc(NC(=O)[C@@H]2CCCN2S(=O)(=O)c2ccccc2F)cc1S(=O)(=O)N1CCCCC1	none
Cc1cc(OC(=O)c2cccc(F)c2)c([N+](=O)[O-])c(=O)[nH]1	HTR2A ag 15 | MOR ag counter inactive | HTR2A ag conf inactive
COc1ccc(N=C2C(=Nc3ccc(OC)cc3)N(c3ccc(OC)cc3)C(=S)N2C)cc1	none
CCCC(=O)N1CCCC1(C)C(=O)NCCc1ccccn1 (stereo not drawn)	HTR2A ag 22 (no result: MOR-DOR ag, MOR-DOR inv ag, HTR5A ag ctr, HTR5A inv ag) | MOR ag counter inactive | HTR2A ag conf inactive
COc1ccc(CC(=O)Nc2cc(C)on2)cc1OC	HTR2A ag 15 | MOR ag counter inactive | HTR2A ag conf inactive
CC1CCCC(NS(=O)(=O)c2cccc3nsnc23)C1C (stereo not drawn)	none
CN(C)C(=O)c1snnc1-c1ccccc1	HTR2A ag 17.5 | MOR ag counter inactive | HTR2A ag conf inactive
CN(C)S(=O)(=O)c1ccc(Cl)c(NC(=O)CN2CCc3ccccc3C2)c1	HTR2A ag 22.6 | MOR ag counter inactive | HTR2A ag conf 82.0
CCOc1ccc(/C=N/OCC(=O)Nc2cc(S(=O)(=O)N3CCOCC3)ccc2OC)cc1	none
CC(C)c1ccc(NC(=O)COC(=O)CCC(=O)c2cccs2)cc1	none
Cc1cccc(NC(=O)c2cnc3ccccn3c2=O)c1	HTR2A ag 26.2 | MOR ag counter inactive | HTR2A ag conf inactive
CCOC(=O)c1[nH]c(C)c(C(=O)OCC(=O)N(Cc2ccccc2)C(C)C)c1C	HTR2A ag 19.6 | MOR ag counter inactive | HTR2A ag conf inactive
